# The whole screen tested about 6,200 compounds, of which about 2,900 (47%) were called active. The set was probably picked from earlier hits. The list shows a part of the results. Values without a mark were called inactive. Cut-off read from the data, not from the text of the source: active = inhibition above about 50%; inactive = the rest.
# Assay: Mycobacterium tuberculosis growth inhibition, primary screen (AID 1259343)
# Details: inhibition: at 10 µM, stronger effect = higher value; outcome: 10 uM
row,Compound,inhibition
1,Cc1ccc(-c2nnc(-c3ccccc3N)[nH]c2=O)cc1C,49.2%
2,CC(Nc1cc(N2CCNCC2)ccc1[N+](=O)[O-])C12CC3CC(CC(C3)C1)C2 (stereo unspecified),59.9% (active)
3,CN=c1scc(-c2ccco2)n1N=Cc1c(O)ccc2ccccc12,54.4% (active)
4,Cc1cc(NC(=O)C(C)(C)CCl)n(-c2nc(C)c(C)c(=O)[nH]2)n1,101% (active)
5,Nc1nnc(Sc2ncc([N+](=O)[O-])s2)s1,102% (active)
6,Fc1ccc(-c2nnc(SCc3cc(Cl)c4c(c3)OCCO4)o2)cc1,95.4% (active)
7,O=C(CN1CCCC1=O)Nc1ccc(C23CC4CC(CC(C4)C2)C3)cc1,81.6% (active)
8,CCCC(CCC)=NNc1ncnc2sc(C)c(C)c12,96.3% (active)
9,COc1cccc(OC)c1OCCCOc1ccc(C)cc1Cl,47.8%
10,CCc1ccc(-c2nc(C)c(C(=O)Nc3ccc(OC)nc3)s2)cc1,42.7%
11,Cc1cccc2nc(COc3ccc4ccccc4c3Br)cn12,41.5%
12,CCCNC(=O)C(C)NC(=O)c1ccc(Oc2ccc(F)cc2)cc1 (stereo unspecified),62.5% (active)
13,O=C1NC2(CCN(C(=O)Nc3ccc(C(F)(F)F)cc3)CC2)Nc2cc(Cl)ccc21,-1.82%
14,Cc1ccn2c(=O)nc(SCc3ccc(C(F)(F)F)cc3)nc2c1,22.7%
15,Cc1ccc(Cn2ncc3c(N4CCN(CCOc5ccc(C)cc5)CC4)ncnc32)cc1,24.2%
16,Cc1ccc(Cc2nc(N3CCNCC3)c3c(C)nn(-c4ccccc4)c3n2)cc1,92.7% (active)
17,C=C1N(C)c2cc([N+](=O)[O-])c(N)cc2C1(C)C,64.8% (active)
18,CCOc1ccc(OCCCOc2ccccc2OC)cc1,9.51%
19,OC(C#CCC(O)c1ccccc1)c1ccccc1 (stereo unspecified),101% (active)

row,Compound,inhibition
1,CCc1cc(=O)[nH]c(-n2nc(C)cc2NC(=O)C(c2ccccc2)c2ccccc2)n1,100% (active)
2,Cc1ccccc1-c1cnnc(NCCCn2ccc3ccccc32)n1,32.6%
3,Cc1[nH]n2c(=O)cc(C(C)C)nc2c1-c1ccccc1,100% (active)
4,N#CC(=Cc1ccncc1)c1nnc2n1CCCCC2,-11%
5,COc1ccc(Cc2nc(-c3ccc(Br)cc3)no2)cc1,-10.8%
6,CCN=c1scc(-c2ccc(C)c(C)c2)n1N=Cc1ccc2c(c1)OCCO2,70.5% (active)
7,CCc1cnc(C)nc1N1CCCC(C(=O)c2ccc(C(F)(F)F)cc2)C1 (stereo unspecified),51.3% (active)
8,FC(F)Oc1ccc(NC(=S)Nc2cccnc2)cc1Cl,92.8% (active)
9,Cc1ccc(OP(N)(=O)Oc2ccc(C)cc2)cc1,-4.77%
10,Cc1cc(Cl)cc(C)c1OCC(=O)NNc1ccc(F)cc1,96.3% (active)
11,CCCc1cc(=O)[nH]c(-n2nc(C)cc2NC(=O)Cc2ccccc2)n1,99.9% (active)
12,CN=c1scc(-c2ccc(OC)cc2)n1N=Cc1cc(Br)c(O)c(OC)c1,97.6% (active)
13,Cc1ccc(Nc2nnc(SCC(C)C)s2)cc1,94.1% (active)
14,CCOC(=O)c1sc(NN=C(C#N)C#N)c(C(=O)OCC)c1C,27.2%
15,CC(C)CCOc1ncnc2c1sc1nc3c(cc12)COC(C)(C)C3,63.6% (active)
16,CC(C)CN1C(=O)C(=Cc2c(N3CCN(CCO)CC3)nc3ccccn3c2=O)SC1=S,7.51%
17,O=C(Nc1nc(-c2nc3ccccc3s2)cs1)c1ccc([N+](=O)[O-])o1,-46.3%
18,Cc1cc(=O)[nH]c(-n2nc(C)cc2NC(=O)C2CCCCC2)n1,101% (active)
19,Nc1nc2ccc(Oc3ccc4nc(N)sc4c3)cc2s1,21%

row,Compound,inhibition
1,CCOC(=O)C1=C(C)N(c2ccc3c(c2)OCCO3)C(=S)NC1c1cccc(F)c1 (stereo unspecified),1.48%
2,O=S(=O)(CCN1CCc2ccccc2C1)Oc1ccc(Br)cc1,98.6% (active)
3,Cn1c(=O)oc2cc(NC(=O)C3CCCC(C(F)(F)F)C3)ccc21 (stereo unspecified),-34.1%
4,O=S(=O)(NC(C1CC1)C1CC1)c1cccc(Br)c1,14.3%
5,NCCOB(c1ccccc1)c1ccccc1,101% (active)
6,O=C1CCCC2=C1C(c1ccncc1)NC(=O)N2Cc1ccccc1 (stereo unspecified),85.2% (active)
7,COc1ccc(-c2c(C)nn3c(NCCc4ccccc4)cc(C)nc23)cc1OC,65.5% (active)
8,COc1cc(NC(=O)c2ccc3c(c2)NC(=O)CS3)cc(OC)c1,62.6% (active)
9,CCN(CCNC(=O)NCC1CCCC1)C(=O)OC(C)(C)C,47.4%
10,COc1ccc(OCCN2CCN(c3ccc([N+](=O)[O-])cc3)CC2)cc1,90.8% (active)
11,O=C(Nc1ccc(Cl)c(Cl)c1)Nc1ccc(I)cc1F,-10.8%
12,CCCCN(CCCC)c1nc(OC)nc(-n2nnc(C(C)=O)c2C)n1,15%
13,CC1CCc2c(nc3sc4c(c3c2N)CCCC4)C1 (stereo unspecified),32.6%
14,CCOc1ccc(N=Cc2cccc([N+](=O)[O-])c2)cc1,96.3% (active)
15,CNC(=O)c1cccc(N2CCC(c3ccccc3OC)C2)n1 (stereo unspecified),20.6%
16,O=S(=O)(c1ccc(Cl)cc1)N1CCCC2CCCCC21 (stereo unspecified),23.9%
17,CN(c1cccc(O)c1)S(=O)(=O)c1cc(Cl)sc1Cl,-2.74%
18,O=C(Nc1cccc(-c2cccc(Cl)c2)c1)C1CCN(C2CCOCC2)CC1,88.7% (active)

# — PubChem BioAssay AID1259343 (VanderVen Lab, College of Veterinary Medicine, Cornell …, 2017)
